# Results taken from PubChem BioAssay (Tox21).
# Results filed as inconclusive are left out. Activity calls are given as the source filed them. The call rests on the fitted dose curve; in most records, active means well fitted activation curve with a large enough effect in the signal ratio in the repeat runs (not every such curve was filed as active); inconclusive means weak or mixed curves; inactive means flat fitted curve, though single readings scatter; the % refers to the signal ratio.
# Experiment: qHTS assay to identify small molecule agonists of the hypoxia (HIF-1) signaling pathway (AID 1224846)
# Settings: HRE-bla ME-180 cells, beta-lactamase ratio, 17 h; series mostly up to 76.8 µM; activation: at the top concentration
# Source text: U.S. Tox21 Program National Center for Advancing Translational Sciences [NCATS] NIH Chemical Genomics Center [NCGC] U.S. Environmental Protection Agency [EPA] National Institutes of Environmental Health Sciences [NIEHS] National Toxicology Program [NTP] U.S. Food and Drug Administration [FDA] Tox21 Assay Overview: Hypoxia-inducible factor-1 (HIF-1) is the major hypoxia-regulated transcription factor that controls cellular responses to low oxygen concentration. HIF-1 is composed of two subunits: hypoxia responsive HIF-1-alpha and constitutively expressed HIF-1-beta, which is also known as aryl hydrocarbon receptor nuclear translocator. During hypoxic conditions, HIF-1-alpha heterodimerizes with HIF-1-beta and translocates into the nucleus where the HIF-1 complex binds to the hypoxia-response element (HRE) and activates expression of target genes such as VEGF (vascular endothelial growth factor). The HIF-1 pathway is essential to normal growth and development, and is involved in the pathophysiology of cancer, inflammation, and ischemia. Using a beta-lactamase reporter-gene under control of the hypoxia response element, a cell-based assay [CellSensor(TM) HRE-bla ME-180 from Life Technologies, Carlsbad, CA] was used to measure hypoxia-induced signaling. Tox21 10K library compounds were measured for their ability to induce the reporter gene activity.
# Tox21 Assay Protocol Summary: HRE-bla ME-180 cells were dispensed at 2,000 cells per well in 6 uL of assay medium containing 0.5% dialyzed FBS into black wall/clear-bottom 1536-well plates using a Multidrop Combi (Thermo Scientific, Waltham, MA) dispenser. After the assay plates were incubated at 37C and 5% CO2 for 5 hrs, 23 nL of compounds dissolved in DMSO, positive controls or DMSO only was transferred to each well of the assay plate using a Pintool station (Kalypsys, San Diego, CA). The assay plates were incubated at 37C and 5% CO2 for 17 hrs. One uL of LiveBLAzerTM B/G FRET substrate (CCF4-AM) (Life Technologies) was added to each well using a Flying Reagent Dispenser (Aurora Discovery, San Diego, CA).
# On the % scale 0 is the no-effect control and ±100 the full control effect.
SMILES,activation,outcome
CC(C)=CC1C(C(=O)OCc2coc(Cc3ccccc3)c2)C1(C)C (stereo not given),5.03% (inactive),
CCCCCCOC(=O)c1ccccc1C(=O)OCCCCCC,,inactive
COP(=S)(OC)Oc1ccc([N+](=O)[O-])cc1,,inactive
O=P(Oc1ccccc1)(Oc1ccccc1)Oc1ccccc1,,inactive
Oc1c(Cl)c(Cl)c(Cl)c(Cl)c1Cl,,inactive
Oc1cc(Cl)ccc1Cl,,inactive
CCC(C)c1ccc(O)cc1 (stereo not given),,inactive
C=C(C)C(=O)OCC1CO1 (stereo not given),,inactive
CCN(N=O)C(N)=O,,inactive
N#CC(Br)Br,,inactive
CNC(=O)Oc1cccc2c1OC(C)(C)O2,,inactive
CCC(C)(c1ccc(O)cc1)c1ccc(O)cc1,,inactive
Nn1cnnc1,,inactive
Cc1ccc(N)c(N)c1,,inactive
O=[N+]([O-])c1cccc2ccccc12,,inactive
Nc1cccnc1,,inactive
CC(C)Oc1cc(-n2nc(C(C)(C)C)oc2=O)c(Cl)cc1Cl,1.4% (inactive),
c1ccc(N=Nc2ccccc2)cc1,,inactive
c1nc[nH]n1,,inactive
CCCCNC(=O)n1c(NC(=O)OC)nc2ccccc21,-0.301% (inactive),

SMILES,activation,outcome
Nc1ccc(-c2ccc(N)c(N)c2)cc1N,,inactive
CCN(CC)C(=O)/C(Cl)=C(\C)OP(=O)(OC)OC,,inactive
Cc1cc(Cl)ccc1OCCCC(=O)O,,inactive
CCC(C)(C)c1ccc(O)cc1,,inactive
CCOc1cc(C=O)ccc1O,,inactive
N#CCCCl,,inactive
Cc1cc(C)cc(C)c1,,inactive
C1=Cc2cccc3cccc1c23,,inactive
CCN(CC)N=O,,inactive
Clc1nc(Cl)nc(Cl)n1,,inactive
COP(=O)(OC)OC,,inactive
O=P(O)(O)CCCl,0.903% (inactive),
O=Cc1ccco1,,inactive
COc1ccc(C=O)cc1,,inactive
Nc1ccc(Cl)cc1N,,inactive
CN(C)c1ccc(C(=O)c2ccc(N(C)C)cc2)cc1,7.75% (inactive),
CCCCC(CC)COC(=O)Cl (stereo not given),,inactive
C=C(C)[C@H]1Cc2c(ccc3c2O[C@@H]2COc4cc(OC)c(OC)cc4[C@@H]2C3=O)O1,3.32% [at 35.5 µM] (inactive),
c1ccc(P(c2ccccc2)c2ccccc2)cc1,-1.25% (inactive),
C[C@]12CCC(=O)C(O)=C1CC[C@@H]1[C@@H]2CC[C@]2(C)C(=O)CC[C@@H]12,,inactive
